Data reported in PubChem BioAssay (Tox21).
A number with no mark means an inactive call. Results filed as inconclusive are left out. Entries that show only a call come without a potency. Active and inactive are the calls of the source. Unless noted, the call rests on the fitted dose curve; in most records, active means well fitted curve in the direction sought with a large enough effect in the repeat runs; inconclusive means weak or mixed curves; inactive means no such curve, though single readings can be large; an effect the other way counts as inactive or inconclusive.

What was measured:
[1] = qHTS assay to identify small molecule agonists of the hypoxia (HIF-1) signaling pathway - cell viability counter screen (AID 1224844; calls by dose curve; further: nearly all actives have a fitted effect of over 50% in size)
In short: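 Cytotoxicity was measured in parallel with the HRE-driven beta-lactamase readout: after 17 hrs of compound exposure at 37C, HRE-bla ME-180 cells received CellTiter-Glo and luminescence was recorded 30 min later.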

[2] = qHTS assay to identify small molecule agonists of H2AX (AID 1224845; active means well fitted activation curve with a large enough effect in the signal ratio in the repeat runs, not every such curve was filed as active; the % refers to the signal ratio)
In short: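 Wild-type CHO-K1 cells plated overnight, then exposed 3 hr at 37C to compounds at 15 concentrations (0.76% DMSO). Lysed, then HTRF anti-pH2AX(S139)-cryptate/anti-H2AX-d2 detection after 24 hr at room temperature; emissions 665 and 620 nm.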

[3] = qHTS assay to identify small molecule agonists of the hypoxia (HIF-1) signaling pathway (AID 1224846; active means well fitted activation curve with a large enough effect in the signal ratio in the repeat runs, not every such curve was filed as active; the % refers to the signal ratio; further: potency means the concentration at half of the fitted maximal effect)
In short: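 Compounds from the Tox21 10K library, dissolved in DMSO, are tested for induction of a hypoxia response element–controlled beta-lactamase reporter in ME-180 cells. Exposure lasts 17 hrs at 37C after a 5 hr settling period, followed by CCF4-AM FRET substrate.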

[4] = qHTS assay to identify small molecule agonists of H2AX - cell viability counter screen (AID 1224847; calls by dose curve; further: top concentration of the series differs between compounds; nearly all actives have a fitted effect of over 30% in size)
In short: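 CHO-K1 wt, 1000 cells/well, o/n 37C; cpds 15 conc, 3 h 37C, 0.76% DMSO; CellTiter-Glo, 30 min RT, luminescence.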

[5] = qHTS RealTime-Glo MT Cell Viability Assay in HepG2 cells - 24 hour (AID 1224867); further: nearly all actives have a fitted effect of over 50% in size
In short: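 HepG2 cells were seeded at 600 cells/well together with NanoLuc luciferase and a cell-permeant prosubstrate, preincubated 5 h at 37 C/5% CO2, then pin-dosed with compounds in DMSO. Nonlytic luminescence from viable cells was read at each time point.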

[6] = qHTS RealTime-Glo MT Cell Viability Assay in HEK293 cells - 32 hour (AID 1224868); further: top concentration of the series differs between compounds; nearly all actives have a fitted effect of over 50% in size
In short: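 HEK293 cells were seeded at 600 cells/well together with NanoLuc luciferase and cell-permeant prosubstrate, preincubated 5 h at 37 C/5% CO2, then given compound in DMSO by pintool. Luminescence from viable-cell prosubstrate reduction was read repeatedly over 40 h.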

[7] = A CellTox Green Cytotoxicity Assay to monitor cytotoxicity in HEK293 cells - 0 hour (AID 1224869); further: nearly all actives have a fitted effect of over 50% in size
In short: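 Cells (HEK293, 600/well) and dye reagent are dispensed together. After 5 h at 37 C, 23 nL compound is pinned in. Plates stay at 37 C for 40 h with fluorescence read at 0h, 8h, 16h, 24h, 32h and 40h.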

[8] = qHTS RealTime-Glo MT Cell Viability Assay in HepG2 cells - 40 hour (AID 1224870); further: nearly all actives have a fitted effect of over 50% in size
In short: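 HepG2 cells mixed with RealTime-Glo MT reagents (NanoLuc plus cell-permeant prosubstrate) were seeded at 600 cells/well, incubated 5 h at 37 C/5% CO2, then pinned with compounds in DMSO; nonlytic luminescence tracked viability during 40 h treatment.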

[9] = qHTS assay to identify small molecule agonists of the estrogen related receptor (ERR) signaling pathway from Tox21 library (AID 1224849; calls by dose curve; further: nearly all actives have a fitted effect of over 15% in size); details: ERR reporter cell line, ONE-Glo luciferase, 18 h; at 92.4 µM (top of the series) unless noted
In short: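 Cells carrying the ERR reporter were plated and allowed to settle for 6 h, exposed to library compounds for 18 h at 37 C, then lysed with ONE-Glo and luminescence measured.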

C#CCO
Potency [1]: inactive
Potency [2]: inactive
Potency [3]: inactive
Potency [4]: inactive
Potency [5]: inactive
Potency [6]: inactive
Potency [7]: inactive
Potency [8]: inactive

O=c1[nH]c(Cl)c(Cl)cc1Cl
Potency [1]: inactive
Potency [2]: inactive
Potency [3]: inactive
Potency [4]: inactive
activity change, positive = activation [9]: -28.7%
Potency [5]: inactive
Potency [6]: inactive
Potency [7]: inactive
Potency [8]: inactive

COC(=O)c1ccccc1S(=O)(=O)NC(=O)Nc1nc(C)nc(OC)n1
Potency [1]: inactive
Potency [2]: inactive
Potency [3]: inactive
Potency [4]: inactive
Potency [5]: inactive
Potency [6]: inactive
Potency [7]: inactive
Potency [8]: inactive

CN/C(=N\[N+](=O)[O-])NCc1cnc(Cl)s1
Potency [1]: inactive
Potency [2]: inactive
Potency [3]: inactive
Potency [4]: inactive
Potency [5]: inactive
Potency [6]: inactive
Potency [7]: inactive
Potency [8]: inactive

COc1c2c(cc3c1OCO3)CCN(C)C2
Potency [1]: inactive
Potency [2]: inactive
Potency [3]: inactive
Potency [4]: inactive
Potency [5]: inactive
Potency [6]: inactive
Potency [7]: inactive
Potency [8]: inactive

CNN
Potency [1]: inactive
Potency [2]: inactive
Potency [3]: inactive
Potency [4]: inactive
Potency [5]: inactive
Potency [6]: inactive
Potency [7]: inactive
Potency [8]: inactive

CC(=O)[O-].CC(=O)[O-].[Co+2]
Potency [1]: inactive
Potency [2]: inactive
Potency [3]: 21.9 µM (active)
Potency [4]: inactive
Potency [5]: inactive
Potency [6]: inactive
Potency [7]: inactive
Potency [8]: inactive

CSC(C)(C)/C=N/O
Potency [1]: inactive
Potency [2]: inactive
Potency [3]: inactive
Potency [4]: inactive
Potency [5]: inactive
Potency [6]: inactive
Potency [7]: inactive

c1cc[n+]2c(c1)-c1cccc[n+]1CC2
Potency [1]: inactive
Potency [2]: inactive
Potency [3]: inactive
Potency [4]: inactive
Potency [5]: inactive
Potency [6]: inactive
Potency [7]: inactive
Potency [8]: inactive

O.O.O.O.O.O.O=S(=O)([O-])[O-].[Ni+2]
Potency [1]: inactive
Potency [2]: inactive
Potency [3]: inactive
Potency [4]: inactive
Potency [5]: inactive
Potency [6]: inactive
Potency [7]: inactive

O=C(NC(=O)c1ccccc1Cl)Nc1ccc(OC(F)(F)F)cc1
Potency [1]: inactive
Potency [2]: inactive
Potency [3]: inactive
Potency [4]: inactive
Potency [5]: inactive

CC(Cl)CCl (stereo not given)
Potency [1]: inactive
Potency [2]: inactive
Potency [3]: inactive
Potency [4]: inactive
Potency [5]: inactive
Potency [6]: inactive
Potency [7]: inactive

CC[N+]1(CC)CCC(OC(=O)C(O)(c2ccccc2)c2ccccc2)C1 (stereo not given)
Potency [1]: inactive
Potency [2]: inactive
Potency [3]: inactive
Potency [4]: inactive
Potency [5]: inactive
Potency [6]: inactive
Potency [7]: inactive
Potency [8]: inactive

CNC(=O)CSP(=O)(OC)OC
Potency [1]: inactive
Potency [2]: inactive
Potency [3]: inactive
Potency [4]: inactive
Potency [5]: inactive
Potency [6]: inactive
Potency [7]: inactive
Potency [8]: inactive

C=CCBr
Potency [1]: inactive
Potency [2]: inactive
Potency [3]: inactive
Potency [4]: inactive
Potency [5]: inactive
Potency [6]: inactive
Potency [7]: inactive
Potency [8]: inactive

Nc1nc(N)nc(Cl)n1
Potency [1]: inactive
Potency [2]: inactive
Potency [3]: inactive
Potency [4]: inactive
Potency [5]: inactive
Potency [6]: inactive
Potency [7]: inactive
Potency [8]: inactive

CCCCn1cc[n+](C)c1 (tested in a mixture with another compound)
Potency [1]: inactive
Potency [2]: inactive
Potency [3]: inactive
Potency [4]: inactive
Potency [5]: inactive
Potency [6]: inactive
Potency [7]: inactive
Potency [8]: inactive

CCC(C)Br (stereo not given)
Potency [1]: inactive
Potency [2]: inactive
Potency [3]: inactive
Potency [4]: inactive
Potency [5]: inactive
Potency [6]: inactive
Potency [7]: inactive
Potency [8]: inactive

N#Cc1ccc(N(CC(N)=O)CC(F)(F)F)cc1C(F)(F)F
Potency [1]: inactive
Potency [2]: inactive
Potency [3]: inactive
Potency [4]: inactive
Potency [5]: inactive
Potency [6]: inactive
Potency [7]: inactive
Potency [8]: inactive

O=P(Cl)(Cl)Cl
Potency [1]: inactive
Potency [2]: inactive
Potency [3]: inactive
Potency [4]: inactive
Potency [5]: inactive
Potency [6]: inactive
Potency [7]: inactive
Potency [8]: inactive

C=CC(=C)C
Potency [1]: inactive
Potency [2]: inactive
Potency [3]: inactive
Potency [4]: inactive
Potency [5]: inactive
Potency [6]: inactive

CCNc1nc(NC(C)C(C)C)nc(SC)n1 (stereo not given)
Potency [1]: inactive
Potency [2]: inactive
Potency [3]: inactive
Potency [4]: inactive
Potency [5]: inactive
Potency [6]: inactive
Potency [7]: inactive
Potency [8]: inactive

[O-][Cl+3]([O-])([O-])O
Potency [1]: inactive
Potency [2]: inactive
Potency [3]: inactive
Potency [4]: inactive
Potency [5]: inactive
Potency [6]: inactive
Potency [7]: inactive
Potency [8]: inactive

BrCCCBr
Potency [1]: inactive
Potency [2]: inactive
Potency [3]: inactive
Potency [4]: inactive
Potency [5]: inactive
Potency [6]: inactive
Potency [7]: inactive

CCCCC(CC)COC(=O)OOC(C)(C)C (stereo not given)
Potency [1]: inactive
Potency [2]: inactive
Potency [3]: inactive
Potency [4]: inactive
Potency [5]: inactive
Potency [6]: inactive
Potency [7]: inactive

Clc1cc(Cl)c(-c2cc(Cl)c(Cl)cc2Cl)cc1Cl
Potency [1]: inactive
Potency [2]: inactive
Potency [3]: inactive
Potency [4]: inactive
Potency [5]: inactive
Potency [6]: inactive
Potency [7]: inactive
Potency [8]: inactive

CC[C@]1(O)CC[C@H]2[C@@H]3CCC4=CCCC[C@@H]4[C@H]3CC[C@@]21C
Potency [1]: inactive
Potency [2]: inactive
Potency [3]: inactive
Potency [4]: inactive
activity change, positive = activation [9]: -21.6% [at 42.5 µM]
Potency [5]: inactive
Potency [7]: inactive
Potency [8]: inactive

[Cl-].[Cl-].[Cl-].[Yb+3]
Potency [1]: inactive
Potency [2]: inactive
Potency [3]: inactive
Potency [4]: inactive
Potency [5]: inactive
Potency [6]: inactive
Potency [7]: inactive
Potency [8]: inactive
